# Sampled rows, rich in hits. Any-hit rate of the full collection: about 3.6%.
# DUSP3 inh = VHR1 phosphatase inhibitors, primary screen, biochemical, absorbance, uHTS. 0.52% of 290,000 active. recombinant VHR phosphatase, pNPP absorbance. Dual specificity protein phosphatase 3 (Homo sapiens), P51452. inhibition, % at 13.3 µM; in the data active = inhibition above about 50%
# Target sequence (P51452 whole entry, looked up): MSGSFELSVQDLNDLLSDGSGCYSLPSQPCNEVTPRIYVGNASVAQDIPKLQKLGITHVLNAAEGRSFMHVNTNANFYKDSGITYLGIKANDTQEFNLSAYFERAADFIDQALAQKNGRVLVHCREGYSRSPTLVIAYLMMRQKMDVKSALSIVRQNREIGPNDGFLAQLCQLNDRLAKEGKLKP
# Mtb bLac sens = beta-lactam sensitization of Mtb H37Rv, H37Rv; M. tuberculosis H37Rv growth with meropenem, percent inhibition; inhibition, % at 25 µM; 0.27% of 330,000 active; AID 434955, 2010; call rule not given here;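 also: growth measured after seven days incubation then overnight dye step; 0% = bacteria only wells and 100% = bacteria with antibiotic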
# Mtb hypoxia rep = PubChem AID 1159583; M. tuberculosis hypoxia-regulated fluorescent reporter, fluorescence; fluorescence inhibition, % (concentration not given with the values); 0.1% of 300,000 active; in the data active = fluorescence inhibition mostly above about 23%, no sharp cut-off; inactive = mostly below about 17%
# Mtb FBA inh = Mtb FBA enzyme inhibitors, primary screen, biochemical, fluorescence, strain H37Rv. Fructose-bisphosphate aldolase (Mycobacterium tuberculosis (strain ATCC 25618 / H37Rv)), …. purified M. tuberculosis FBA, fluorescence read-out. inhibition, % at 1 µM. 2.3% of 360,000 active;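 also: 0% = vehicle and 100% = reference inhibitor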
# Target sequence (P9WQA3 whole entry, looked up): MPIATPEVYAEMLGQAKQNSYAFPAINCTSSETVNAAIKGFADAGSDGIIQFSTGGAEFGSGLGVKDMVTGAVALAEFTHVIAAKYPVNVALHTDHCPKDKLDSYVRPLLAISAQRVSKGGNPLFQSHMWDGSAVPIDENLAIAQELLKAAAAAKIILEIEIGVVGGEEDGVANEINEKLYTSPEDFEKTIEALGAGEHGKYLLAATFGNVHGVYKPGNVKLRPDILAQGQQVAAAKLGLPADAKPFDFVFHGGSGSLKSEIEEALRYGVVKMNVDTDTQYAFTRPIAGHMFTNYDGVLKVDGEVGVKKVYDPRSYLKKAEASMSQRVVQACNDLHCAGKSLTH
# GDH-TPI counter-1 = GDH-TPI coupling enzyme inhibitors, primary screen, artefact control for M. tuberculosis FBA inhibitor project, biochemical, absorbance, full deck | GDH-TPI coupled enzyme counterscreen, NADH absorbance | inhibition, % at 4.8 µM | 1.2% of 360,000 active; in the data active = inhibition above about 30%;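 also: 0% = DMSO wells and 100% = wells lacking the enzyme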
# Mtb FBA inh conf = M. tuberculosis aldolase blockers, biochemical, fluorescence, strain H37Rv, confirmation; shares compounds with Mtb FBA inh; purified M. tuberculosis FBA, fluorescence read-out; inhibition, % at 1 µM; 78% of 5,600 active;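 also: 0% = vehicle wells and 100% = reference inhibitor wells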
# GDH-TPI counter-2 = GDH-TPI coupling enzyme inhibitors, artefact control for M. tuberculosis FBA inhibitor project, biochemical, fluorescence, high throughput; inhibition, % at 1 µM; AID 652141, 2013; 81% of 5,600 active; shares compounds with Mtb FBA inh; GDH-TPI coupled enzyme counterscreen; in the data active = inhibition above about 10%
# * marks the source's active call; other numbers are inactive results; . = no result given; + = active, no number. Rule as the data show it, unless noted: active = inhibition above about 27%; inactive = the rest.
SMILES,DUSP3 inh,Mtb bLac sens,Mtb hypoxia rep,Mtb FBA inh,GDH-TPI counter-1,Mtb FBA inh conf,GDH-TPI counter-2
O=C(O)COc1ccccc1C=NNC(=O)CSc1nc2ccccc2n1Cc1ccc(Cl)cc1,.,.,8.2,.,.,.,.
COc1cc2c(cc1OC)-c1nnc(-c3ccco3)n1C1(CCCC1)C2,17.8,-0.1,7.7,47.1*,-5.4,108.1*,83.7*
CN1C(=O)c2ccc(C(=O)NCc3ccc4c(c3)OCO4)cc2C1=O,1.3,-0.5,-3.2,3.0,2.5,.,.
Nc1c(C(=O)Nc2ccc(S(=O)(=O)N3CCCC3)cc2)sc2nc3ccc(OC(F)(F)F)cc3cc12,-10.5,2.4,18.7,-0.5,4.1,.,.
CCOC(=O)C(C)C(C)=NNC(=O)CCC(=O)Nc1cc(C)ccc1C (stereo not given),.,.,9.3,.,.,.,.
COc1cc(OC)cc(-c2c(-c3ccc(F)cc3)c3cc(-c4ccc5[nH]ccc5c4)ccc3n2C)c1,.,-1.4,9.5,49.4*,24.7,-3.8,-4.6
O=C1NC(Cc2ccccc2)COC(=O)C(Cc2ccc(F)cc2)CCC=CCC1CC(=O)N(CCO)Cc1ccccc1 (stereo not given),.,.,6.0,.,.,.,.
CCn1c(=O)c2cc(C(=O)N(C)c3ccccc3F)sc2c2ccccc21,12.0,.,13.0,1.8,13.8,.,.
O=C(NCC1(c2ccccc2)CCCC1)c1ccc(Br)cc1,4.1,25.4,16.0,-1.5,9.0,.,.
O=C1Nc2ccccc2C1(c1ccccc1)c1ccccc1,16.6,-9.8,3.9,1.9,-7.3,.,.
c1ccc2c(-c3cnc4cccnn34)cncc2c1,.,.,.,40.3*,15.6,187.9*,106.1*
Cn1cc([N+](=O)[O-])c(C(=O)NN=Cc2cc3c(cc2Br)OCO3)n1,.,.,-1.2,.,.,.,.
COc1cc(C=NNc2ccc(C(F)(F)F)cn2)ccc1O,.,.,2.5,.,.,.,.
CC1N(C)c2cccc3cccc(c23)N1C,-0.1,-6.3,21.6,103.1*,3.0,195.8*,128.0*
c1cc(-c2cnc3cccnn23)c2cccnc2c1,.,.,.,37.7*,16.4,127.1*,114.7*
CC(CCc1ccccc1)=NNC(=O)c1ccc(CN2CCOCC2)cc1,.,.,1.0,.,.,.,.
CCN1CCN(S(=O)(=O)c2ccc3c4c(cccc24)C(=O)N3CC)CC1,.,3.9,3.8,29.2*,1.3,158.0*,149.4*
CCc1cc(=O)oc2cc(C)cc(OC(C)C(=O)NC3CC(C)(C)NC(C)(C)C3)c12 (stereo not given),-7.2,-6.0,7.7,72.2*,13.0,49.1*,42.4*
CCc1ccc(-n2c(O)c(C=NN3CCCCC3c3cccnc3)c(=O)[nH]c2=O)cc1 (stereo not given),.,.,7.8,.,.,.,.
Nc1nccnc1C(=O)OCc1nc2sc3c(c2c(=O)[nH]1)CCCC3,.,-2.5,-4.5,40.3*,9.1,+,+
CCN(C(=O)COC(=O)c1oc2ccc(OC)cc2c1C)C1CCS(=O)(=O)C1 (stereo not given),.,.,3.2,60.4*,4.1,111.8*,120.6*
CCc1ccccc1NC(=O)COc1ccc2oc(-c3ccc(OC)cc3)cc(=O)c2c1,-4.3,2.0,4.0,35.0*,20.7,75.4*,52.2*
COC(=O)C(Oc1ccc2c(-c3ccc(OC)cc3)cc(=O)oc2c1)c1ccccc1 (stereo not given),18.1,95.3,-2.8,-6.0,7.8,.,.
Cc1c(C)c2ccc(OCC(=O)NCCN3CCOCC3)c(C)c2oc1=O,1.6,-5.7,-5.7,46.8*,3.0,+,+
Nc1nc2ccccc2cc1-c1cccs1,20.6,8.3,-5.0,68.9*,1.0,76.2*,62.2*
SMILES,DUSP3 inh,Mtb bLac sens,Mtb hypoxia rep,Mtb FBA inh,GDH-TPI counter-1,Mtb FBA inh conf,GDH-TPI counter-2
CN(Cc1ccccc1)c1oc(-c2ccco2)nc1C#N,0.0,10.9,4.9,67.2*,16.1,41.1*,36.5*
Cc1ccc(S(=O)(=O)Nc2ccccc2C(=O)Nc2ccc(S(=O)(=O)Nc3nccc(C)n3)cc2)cc1,-2.7,0.1,15.6,66.2*,8.6,35.0*,20.2*
C[C@@H](C(=O)NCCc1ccccc1)N1C(=O)N2CCc3c([nH]c4ccccc34)[C@@]2(C)C1=O,12.5,-2.4,.,0.5,1.0,.,.
CN(C)CCCNC(=S)NCCNc1nc2cc3c(cc2cc1C#N)OCO3,18.1,10.7,-1.3,69.6*,7.3,65.4*,46.7*
CCOC(=O)CSC1=Nc2ccccc2C2=NC(CC(=O)NCc3ccccc3)C(=O)N12 (stereo not given),20.0,3.6,3.0,28.9*,7.7,102.8*,102.1*
CCOC(=O)c1sc(N(C)C)nc1-c1ccccc1,-4.8,3.1,.,39.0*,14.3,135.9*,97.0*
Oc1ccccc1C=Nn1c(-c2cccs2)n[nH]c1=S,.,.,-1.0,.,.,.,.
CCOP(=O)(c1ccccc1)c1nc(-c2ccccc2C)oc1NCc1ccccc1 (stereo not given),-7.7,-5.7,14.2,-3.2,5.4,.,.
Cc1cc(OC(C)C(=O)NCc2ccncc2)c2c(C)cc(=O)oc2c1 (stereo not given),-2.4,-5.2,0.3,83.6*,7.9,169.4*,158.9*
CCN(CC)C(=O)CN1C(=O)C2(NC(=O)c3ccccc3N2)c2ccccc21 (stereo not given),12.0,3.4,.,12.5,6.9,.,.
C=C(C)C1CCC(C)=C1CC(C)(C)C=Nn1cnnc1 (stereo not given),.,.,-4.9,.,.,.,.
Cc1ccc(C(=O)C=CNCc2ccccc2)cc1,.,.,4.4,.,.,.,.
CCCOc1c(Br)cc(C2C3=C(CCCC3=O)N(CC)C3=C2C(=O)CCC3)cc1OC,24.5,-2.8,-9.9,31.1*,5.4,30.1*,35.3*
CCCNc1cc(C)c(C#N)c2nc3ccccc3n12,-9.4,-10.1,17.1,69.5*,13.6,55.4*,44.9*
COc1ccc(C=NNc2ncnc3scc(-c4ccccc4)c23)cc1OC,.,.,0.8,.,.,.,.
Nc1ccccc1-c1nc2ccccc2s1,11.8,10.0,10.2,51.2*,6.2,196.8*,146.8*
CCCCc1c(C)c(C#N)c2[nH]c3ccccc3n2c1=O,18.8,99.1,4.8,76.8*,9.5,-3.7,-5.3
COC(=O)c1c(C)n(-c2ccc(OC)cc2)c2ccc(O)cc12,-0.5,7.8,.,2.2,9.7,.,.
O=C1C=C2C=CC3C[C@]2(O1)C1CCCCN31 (stereo not given in full),.,.,18.0,.,.,.,.

# Screening results deposited in PubChem by several laboratories.
